The list is not random: actives were taken first. Their share in the collection is about 5.8%.
KB-3-1 cytotox: kills parental KB-3-1 adenocarcinoma cells; Potency, µM (top dose mostly 46.1 µM), actives largely listed as cytotoxic; KB-3-1 viability, CellTiter-Glo ATP luminescence, 72 h; 1.4% of 400,000 active; note: % is set by controls: 0 for no effect and ±100 for the full control effect; nearly all actives have a fitted effect of over 60% in size
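Screening of KB-3-1 cells (DMEM, 10% FBS, phenol-red free) ran from lowest to highest compound concentration; after 72 h at 37 °C viability was read luminescently and curves fitted.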
SW480 rereplic: DNA re-replication induction in SW480 cells. SW480 DNA re-replication, Hoechst DNA content imaging, 48 h. Potency, µM (series often up to 46.1 µM), inactives show top-dose re-replication activation, most hits filed as activators. 1.8% of 340,000 active. AID 624297; note: % of control where 0% means no effect; nearly all actives have a fitted effect of over 55% in size
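250 cells/well; 23 nL cpd via pin tool; 48 hr, 37 C, 5% CO2; Hoechst 40 min; imager read of total nuclear intensity, ex 405/em 500-530 nm.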
ALOX12 inh: ALOX12 (human) lipoxygenase inhibition. Potency, µM (series often up to 108 µM), inactives show top-dose activity change, negative = inhibition, most hits filed as inhibitors. 1.1% of 580,000 active. P18054. purified 12hLO, xylenol orange hydroperoxide absorbance; note: % is set by controls: 0 for no effect and ±100 for the full control effect
Target sequence (P18054 whole entry, looked up): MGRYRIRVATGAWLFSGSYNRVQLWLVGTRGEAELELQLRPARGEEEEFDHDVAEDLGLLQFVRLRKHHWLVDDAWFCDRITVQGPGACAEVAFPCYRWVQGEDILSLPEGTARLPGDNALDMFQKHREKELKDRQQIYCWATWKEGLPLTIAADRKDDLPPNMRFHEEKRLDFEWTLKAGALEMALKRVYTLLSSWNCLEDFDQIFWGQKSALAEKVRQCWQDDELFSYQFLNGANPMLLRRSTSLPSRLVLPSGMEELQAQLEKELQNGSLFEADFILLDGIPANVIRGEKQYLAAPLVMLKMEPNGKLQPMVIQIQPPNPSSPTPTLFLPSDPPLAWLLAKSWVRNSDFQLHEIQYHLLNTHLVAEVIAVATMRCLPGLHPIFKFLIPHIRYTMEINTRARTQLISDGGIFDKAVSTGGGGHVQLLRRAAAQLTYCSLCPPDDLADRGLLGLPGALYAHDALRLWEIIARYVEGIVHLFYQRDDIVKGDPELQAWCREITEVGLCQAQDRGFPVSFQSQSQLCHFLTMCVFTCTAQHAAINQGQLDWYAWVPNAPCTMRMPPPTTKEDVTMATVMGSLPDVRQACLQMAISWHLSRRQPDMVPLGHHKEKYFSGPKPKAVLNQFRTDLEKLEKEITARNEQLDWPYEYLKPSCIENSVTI
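Purified human 12hLO (150 nM final) in 25 mM Hepes, 0.01% Triton X-100, pH 7.0 was preincubated 15 min at room temperature with compound. Then 40 uM arachidonic acid was added, 30 min. Hydroperoxide was read by Fe-XO absorbance ratio 573/405 nm.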
KB-V1 cytotox: KB-V1 MDR subline cytotoxicity; KB-V1 MDR cells viability, CellTiter-Glo, 72 h; Potency, µM (series often up to 46.1 µM), actives largely listed as cytotoxic; 3.4% of 400,000 active; AID 1347076; note: % is set by controls: 0 for no effect and ±100 for the full control effect; nearly all actives have a fitted effect of over 60% in size
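KB-V1 MDR subline cells in DMEM (phenol-red free, 10% FBS) exposed to compounds in qHTS concentration series for 72 h at 37 degrees C. Viability read by CellTiter-Glo luminescence; concentration-effect curves fitted after normalization and correction.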
PINK1 expr mod: modulators of PINK1 expression | 0.2% of 410,000 active | AID 624263 | PINK1 immunofluorescence, high-content cytometry, 24 h | Potency, µM (titrated, usually from 76.6 µM), inactives show at the top dose activation (PINK1 increase), usual class: activators; active = well fitted activation curve with a large enough effect; inconclusive = small, poorly fitted or top-dose-only effect; cell line not stated here; note: % of control where 0% means no effect; nearly all actives have a fitted effect of over 65% in size
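Stable cell line, 250 cells/well, 12 h attachment; compounds pinned at 5 concentrations, 24 h; CCCP control. Fixed with nuclear dye, primary antibodies 12 h at 10 degrees C, secondary plus cell stain; laser-scanning cytometer read.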
MCF10A rerep: induces DNA re-replication in MCF 10a normal breast cells. MCF 10A DNA re-replication, Hoechst nuclear intensity, 48 h. Potency, µM (series often up to 46.1 µM), for inactives: top-dose activity, positive = re-replication, hits mostly activators. 2.9% of 350,000 active. AID 624296; note: % of control where 0% means no effect; nearly all actives have a fitted effect of over 50% in size
Numbers without * were called inactive; i = inactive; ? = inconclusive; / = no result shown; [ ] = remark or other dose. Unless noted, calls come from the whole dose curve; as a rule, active = well fitted curve in the direction sought with a large enough effect; inconclusive = small, poorly fitted or top-dose-only effect, or another doubt; inactive = no such curve, though single readings can be large; an effect the other way counts as inactive or inconclusive. Potency is the fitted concentration of half-maximal effect.

SMILES	KB-3-1 cytotox	SW480 rereplic	ALOX12 inh	KB-V1 cytotox	PINK1 expr mod	MCF10A rerep
COCC(=O)N1CCN(C(=O)Cc2ccc(N3CCCC3=O)cc2)CC1	/	/	14%	/	/	/
O=C(Nc1ccc(Cc2ccncc2)cc1)C1CCC(N2C(=O)C3C4C=CC(C5CC45)C3C2=O)CC1 (centres undefined)	?	14%	-12%	12µM*	1%	?
CCCCNC(=O)c1ccccc1N	/	/	3%	/	/	/
CCc1ccc(NC(=O)C2CC3CCCC(C2)C3=O)cc1 (centres undefined)	/	/	-3%	/	/	/
COc1ccc(C(=O)CSc2ccc(-c3ccccc3)nn2)cc1	i	-3%	-1%	i	1%	1%
CCSc1nc(-c2ccccc2)c(C#N)c(=O)[nH]1	i	20%	-11%	i	2%[38.3 µM]	7.3µM*
CCOc1ccc(CN(C)C(=O)[C@H](Cc2ccccc2)NC(=O)OCc2ccccc2)cc1OC	?	12%	2%	10µM*	-2%	?
Cc1cc(OCc2cc(C(=O)N(C)C3CCOC3)no2)cc(C)c1Cl (centres undefined)	?	15%	3%	?	1%	2.3µM*
O=C(NC(NC(=S)Nc1cccc(C(=O)O)c1)C(Cl)(Cl)Cl)OCc1ccccc1 (centres undefined)	i	-1%	0%	i	-2%	4%
Nc1cccc(OCCOc2ccccc2)c1	/	/	-9%	/	/	/
CCCC(=O)N(C1CC(C)C(C#N)(C#N)C1(C#N)C#N)N(C)C (centres undefined)	i	4.6µM*	0%	i	4%	2.9µM*
COc1cc(/C=C(/C#N)c2ccccn2)ccc1OCc1cccc(C(F)(F)F)c1	/	/	6.3µM*	/	/	/
O=C(Nc1ccccc1)N1Cc2[nH]cnc2C[C@H]1c1nc(-c2ccc3ccccc3c2)no1	/	/	87%	/	/	/
O=C(O)CN1C(=O)/C(=C/C=C/c2ccccc2)SC1=S	i	-15%	-28%	i	-1%	7%
C[C@@H](NCc1ccccc1)c1onc(-c2ccc(F)cc2)c1C(=O)O	/	/	-1%[176 µM]	/	/	/
COCc1c(C(=O)N2CCc3ccccc32)oc2ccccc12	i	26%	-41%	i	3%	?
O=C(Cn1cncn1)NCc1cccc(C(F)(F)F)c1	i	-28%	20%	i	2%	0.65µM*
COc1ccc(CCC(=O)N2CCC3(CC2)NC(=O)N(c2cccc(Cl)c2)N3)cc1	/	/	2µM*	/	/	/
COc1ccccc1CCC(=O)N1CCC2(CC1)NC(=O)N(c1ccccc1)N2	/	/	2µM*	/	/	/
Oc1ccc2[nH]ccc2c1	i	8.2µM*	22%	i	3%	17%
COc1cc(/C=C2\SC(c3ccccc3)=NC2=O)cc(Cl)c1O	i	2%	8.9µM*	i	-1%	?
O=c1cc(-c2ccccc2)[nH]c2ccccc12	0.65µM*	?	0%	?	4%	1.3µM*
C#CCOCCOCCOCCNc1nc(N2CCN(C(=O)Cn3cc(CCO)nn3)CC2)nc(N2CCN(C(=O)[C@H](CCCCN)n3cc(CC(C)O)nn3)CC2)n1 (some centres undefined)	i	-12%[9.22 µM]	?	?	0%	1%
Cc1nc2ccc(NS(=O)(=O)c3ccc(F)cc3F)cc2s1	?	0%	23%	4.1µM*	4%	4%
CC(=O)Nc1nnc(-c2ccco2)o1	i	1%	1%	i	2%	-2%
N#Cc1c(NC(=O)CSc2nnc(-c3ccccc3)o2)sc2c1CCCC2	i	9%	?	i	16%[38.3 µM]	5.8µM*
COC(=O)c1c(NC(=O)CSc2ncn[nH]2)sc(C)c1C	i	0%	/	21µM*	-1%	7%
Cc1cc(C(=O)CSc2nc3ccccc3o2)c(C)n1CC(F)(F)F	/	/	-4%	/	/	/
Cn1c(SCc2nc3ccccc3c(=O)[nH]2)nc2ccccc21	i	2%	17%	?	0%	-27%

Screening data: PubChem, National Center for Advancing Translational Sciences (NCATS)
